Results on 25 compounds are retold here after PubChem BioAssay AID1851 (National Center for Advancing Translational Sciences (NCATS), 2009).

About 5,100 (32%) of roughly 16,000 compounds were called active. Another 25% or so got no clear call; they are omitted. Calls come from the whole dose curve; as a rule, active = well fitted curve in the direction sought with a large enough effect; inconclusive = small, poorly fitted or top-dose-only effect, or effect the other way; inactive = no such curve, though single readings can be large or run the other way. Some of the results follow.

A word on the AC50: it is the midpoint of the concentration-response curve, whichever way the signal moves.
% is set by controls: 0 for no effect and ±100 for the full control effect.

Sequence of Cytochrome P450 3A4 (Homo sapiens) (P08684 whole entry, looked up): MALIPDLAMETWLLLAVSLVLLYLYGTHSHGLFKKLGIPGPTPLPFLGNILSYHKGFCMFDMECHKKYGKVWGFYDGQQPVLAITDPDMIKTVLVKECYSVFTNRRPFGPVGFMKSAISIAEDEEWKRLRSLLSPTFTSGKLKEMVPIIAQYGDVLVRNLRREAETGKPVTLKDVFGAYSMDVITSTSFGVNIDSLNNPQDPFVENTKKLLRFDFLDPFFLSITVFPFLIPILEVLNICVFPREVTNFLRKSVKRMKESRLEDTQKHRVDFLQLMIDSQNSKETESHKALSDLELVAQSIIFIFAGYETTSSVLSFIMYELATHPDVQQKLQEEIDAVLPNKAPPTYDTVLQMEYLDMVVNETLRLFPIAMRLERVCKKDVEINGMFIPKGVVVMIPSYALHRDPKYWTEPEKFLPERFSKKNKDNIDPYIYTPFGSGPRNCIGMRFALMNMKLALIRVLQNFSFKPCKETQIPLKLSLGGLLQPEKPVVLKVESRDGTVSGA

This assay concerns the target Cytochrome P450 3A4 (Homo sapiens) (UniProt P08684). The experiment in a line: Cytochrome panel assay with activity outcomes. The conditions noted are these: recombinant CYP, pro-luciferin dealkylation, luminescence, p450-cyp3a4; series mostly up to 57.1 µM; activity, negative = inhibition: at the top concentration.
As to `CC(=O)N=c1sccn1CC(=O)c1ccc([N+](=O)[O-])cc1`, the AC50 is 4.47 µM (active). For the compound `Cn1c(SCc2nc3ccccc3n2CCO)nc2ccccc21`, the AC50 was 8.91 µM (active). Regarding `Clc1ccccc1-c1nc(NCc2cccnc2)c2ccccc2n1`, the AC50 is 2.51 µM (active). As to `CC[C@@H]1CC(=O)N(SC[C@H](N)C(=O)O)C1=O`, the activity, negative = inhibition was -4.06% [at 11.4 µM] (inactive). On to `COC(=O)[C@@]1(Cc2ccccc2)[C@H]2c3cc(C(=O)N4CCCC4)n(Cc4nc5ccccc5[nH]4)c3C[C@H]2CN1C(=O)c1ccccc1`, for which the AC50 is 1.26 µM (active). As to `Cc1cccc(CNc2cc(-c3cccc(NS(C)(=O)=O)c3)ncn2)c1`, the AC50 was 2 µM (active).

Consider `O=C(COc1ccccc1-c1ccccc1)N/N=C/c1cccc2ccccc12`, for which the activity, negative = inhibition was 1.08% [at 2.29 µM] (inactive). With `COc1ccc2[nH]cc(CCNc3ncncc3-c3ccccc3Cl)c2c1`, the AC50 is 0.398 µM (active). As for `C=CCOc1cccc(/C=N/NC(=O)C(=O)NCc2ccco2)c1`, the “activity, negative = inhibition” value was -17.7% (inactive). Same read-out and setting: the figure for `CCCN(CCC)CCCNS(=O)(=O)c1cc(Br)cc2c1N(C(C)=O)CC2` is -10.1% [at 11.4 µM] (inactive); for `COC(=O)[C@H](C)NC(=O)C/C=C\[C@@H](C)[C@H]1C=C[C@H](O)[C@@H](CO)O1` it is -25.2% [at 11.4 µM] (inactive). With `N[C@@H](Cc1ccccc1)C(=O)O`, the activity, negative = inhibition is -6.07% [at 11.4 µM] (inactive). Still for that read-out and setting: next, `NC(N)=NC(N)=Nc1ccc(S(N)(=O)=O)cc1`: -13.3% [at 11.4 µM] (inactive). The same measure, in the same setting: the figure for `Cn1c(=S)c2[nH]c(SCCN3C(=O)c4ccccc4C3=O)nc2n(C)c1=O` is -20.9% [at 11.4 µM] (inactive); for `COCCCNC(=O)/C=C/c1cccc(Cl)c1` it is -20.5% (inactive); for `O=C(N/N=C\c1ccc2c(c1)CCC2)c1ccccc1O` it is -19.2% [at 11.4 µM] (inactive). For `COc1ccccc1CN1CCC2(CC1)CCN(S(=O)(=O)c1ccccc1)CC2`, the AC50 result is “inactive”.

Regarding `CC(C)(O)c1cn(-c2nonc2N)nn1`, the “activity, negative = inhibition” value was -2.62% (inactive). On the same count and under the same terms, the figure for `CCCSc1nc(C)cc(C)c1S(=O)(=O)c1ccccc1C` is -17.7% (inactive). As for `Cc1cc(C(=O)N/N=C/c2cccc(OC(=O)c3ccco3)c2)n[nH]1`, the activity, negative = inhibition was 7.86% [at 2.29 µM] (inactive). With `COc1cc2c(cc1OC)CN(C(=S)Nc1ccccc1)CC2`, the AC50 was 12.6 µM (active). For the compound `Cc1cccc(C)c1NC(=O)COc1cccc(/C=N/NC(=O)C(=O)NCc2ccccc2)c1`, the “activity, negative = inhibition” value was -17.9% (inactive). With `Cc1ccc(NC(=O)/C(=C\c2ccc([N+](=O)[O-])cc2)NC(=O)c2ccccc2)cc1`, the AC50 was 1.12 µM (active). With `Cc1ccc(S(=O)(=O)Nc2nc(C)c(NC(=O)Nc3ccc(Cl)cc3Cl)s2)cc1`, the AC50 is 15.8 µM (active).

Turning to `Cc1ccc2nc(-c3ccc(NC(=O)c4ccc(N)cc4)c(S(=O)(=O)O)c3)sc2c1`, the activity, negative = inhibition is -13.7% [at 11.4 µM] (inactive).
